aSyn UTR act: Activators via SNCA 5'UTR binding, MLPCN. alpha-synuclein 5'UTR reporter, activators screen. activity score, % (tested at 7.5 µM), hits read low. hit rate 7.1% among 300,000; in the data active means activity score below about -60%
Numbers stand for hits; – = inactive. The list is a sample of the results.

SMILES	aSyn UTR act
N#CC1=C(N)NC(SCc2ccc(F)cc2)=C(C#N)C12CCCCC2	-83
Cc1ccc(/C=C2\SC(=S)N(CCCC(=O)Nc3cccnc3)C2=O)cc1	–
CC1CN(C(=O)/C=C/c2ccc([N+](=O)[O-])s2)CC(C)O1 (configuration not stated)	-82
CCN=c1scc(-c2ccco2)n1/N=C/c1ccc(OC)c(O)c1	-228
O=C(O)c1cc(N/N=C/c2cccs2)ccc1Cl	-252.7
CSc1nc(-c2ccc(Cl)cc2)nn1S(=O)(=O)c1ccccc1	-74
CCN1CCc2nc(NC(=O)c3ccc4c(c3)OCCO4)sc2C1	-83
CCOC(=O)c1ccc(NC(=O)c2nn(C)cc2Br)cc1	-204
Cc1cccc(NC(=O)c2ccoc2C)n1	-86
c1ccc(N2CCN(c3ccccc3)C2c2cccs2)cc1	-108
CCC(=NCc1ccccc1)c1c(C(F)(F)F)[nH]n(-c2nc3ccccc3s2)c1=O	-111
C/C(=N\Nc1nnc2c3ccccc3n(C)c2n1)c1ccc(C)o1	-84.9
COc1cc(NC(=O)c2ccccc2)cc(OC)c1	-130.8
C(=N\Nc1nc(-c2ccccc2)cs1)/c1cccs1	-233
C(=C\c1nc(-c2ccccc2)no1)/c1ccccc1	-154.1
CCn1c(C)nc2cc(C(=O)N/N=C(\C)c3ccc(OC)cc3O)ccc21	–
Cc1ccc(C(=O)CCC(=O)Nc2ncccc2O)cc1	-70.4
CN(C)CCCN(C(=O)c1ccc(Br)s1)c1nc2cc3c(cc2s1)OCCO3	-69
CC(=O)c1ccc(NC(=O)Cc2ccsc2)cc1	-79
O=C(NCc1ccccc1)c1ccc(-c2ccccc2F)o1	-155.1
CCC(=O)Nc1cccc(C(=O)OCC(=O)c2ccccc2Cl)c1	-171
Nc1nc2ccccc2n1/N=C/c1ccc(-c2ccccc2)o1	-191
C/C(=N\Nc1nc(C)cc(-c2ccccc2)n1)c1cccc(N)c1	-64.4
O=C(Nc1ccc(F)cc1F)c1cc2nc3c(c(C(F)(F)F)n2n1)CCCC3	-79
Cc1ccc(C(=O)CSc2nccn2-c2ccccc2)cc1	-95
SMILES	aSyn UTR act
COc1cc(NC(=O)c2ccc([N+](=O)[O-])o2)ccc1NC(=O)c1cccs1	-82.2
Cc1cccc(/C(N)=N/OC(=O)CCc2ccccc2)c1	-156.6
Cc1nc(N2CCN(S(=O)(=O)c3ccccc3)CC2)c2cc(-c3ccccc3)sc2n1	-113
CC(C)C(=O)NNc1nc2ccccc2s1	-73
Cc1ccc(NC(=O)c2ccccc2)cc1	-164
Cc1ccc2nc(-c3ccc(N4C(=NC(=O)CCC(=O)O)SC5CS(=O)(=O)CC54)cc3)sc2c1 (configuration not stated)	-92
O=c1oc2ccccc2cc1NCc1ccccc1O	-176.1
COc1ccc(-n2c(C)cc(/C=C3\SC(=O)NC3=O)c2C)cc1	-146
COc1ccc(-c2csc(NC(=O)c3ccc(C(C)(C)C)cc3)c2C(=O)O)cc1	–
Cc1ccc(Nc2nc(=O)c3cccnc3s2)cc1	-228
Cc1ccc(NC(=S)NC(=O)C2CC2)c(C)c1	-119
O=C(NCCSc1ccccc1)c1ccccc1F	-76
Cc1ccc(Cn2ccc(C3CC3)n2)cc1	-101
Cc1nc(-c2ccccc2)sc1-c1ccnn1C	-111
O=C(CCCN1C(=O)S/C(=C\C=C\c2ccccc2)C1=O)Nc1ccc(O)cc1	-125.8
C/C(=N\NC(=O)c1c([N+](=O)[O-])c(C)nn1C)c1ccc(NC(=O)c2ccc(C)o2)cc1	-104.2
C/C(=N\NC(=O)c1cc(Br)ccc1O)c1cccs1	-110.8
C/C(=N\NC(=O)c1csc(C)c1C)c1ccc(Cl)s1	-124.9
Cc1cc(C(=O)COc2ncnc3sccc23)c(C)n1C1CC1	-79
Oc1ccccc1C1=Nc2nc3ccccc3n2C(c2ccccc2)C1 (configuration not stated)	-213.5
O=C(c1ccc(Cl)cc1)c1cnc(Nc2ccccc2Cl)s1	-156.3
OCc1cn(-c2ccccc2)nc1-c1ccc(Br)cc1	-117
CCOC(=O)c1ccc(NC(=O)c2n[nH]c(=O)c3ccccc23)cc1	-90.4
O=C(Nc1nnc(C2CC2)s1)c1cc(-c2ccccc2)nn1-c1ccccc1	-94.5
CNc1ccccc1C(=O)OCC(=O)c1ccccc1	-71
SMILES	aSyn UTR act
CN(C1=C(NC(=O)c2ccc(Cl)cc2)C(=O)c2ccccc2C1=O)c1ccccc1	-83
N#Cc1c(NC(=O)c2cnn3cccnc23)sc2c1CCCC2	-99
C/C(=N\Nc1ccccc1)c1cccc(N)c1	-92
c1ccc(CN2CCC(Nc3nc(-c4cccnc4)nc4ccccc34)CC2)cc1	-83.1
COc1ccc(Nc2ncnc3c2oc2ccccc23)cc1	-160.4
N/C(=N\OC(=O)c1cccc(F)c1)c1cccc([N+](=O)[O-])c1	-104.3
Cc1ccc(-n2[nH]c(=O)c(-c3ccccn3)c2C)cc1	–
O=[N+]([O-])c1cccc(-c2ccc(/C=N/Nc3nc(N4CCCCC4)nc(N4CCCCC4)n3)o2)c1	–
NC(=Nc1ccccc1)NC(=O)c1nc(Cl)c(N)nc1N	-126
CCc1ccc(C2=NN(S(C)(=O)=O)C(c3cccs3)C2)cc1 (configuration not stated)	-92
N/C(=N\OC(=O)COc1ccccc1)c1ccccn1	-69
COc1ccc(C2CC(=O)c3ccccc3O2)cc1 (configuration not stated)	-147
COc1ccc(CCNC(=O)C(=O)NCc2ccccc2)cc1OC	-81.9
CCOc1cc(CNc2ccc3c(c2)CCC3)ccc1O	-119
CCCOC(c1ccccc1)(c1ccc(C(F)(F)F)cc1)C(Oc1nc(C)cc(C)n1)C(=O)O (configuration not stated)	–
O=[N+]([O-])c1cccc(NN=Nc2ccccc2)c1	-129
Cc1ccc(-c2noc(C3CCCN(C(=O)c4ccccc4)C3)n2)o1 (configuration not stated)	-154
O=c1[nH]c(N/N=C/c2ccc(O)cc2)nc2ccccc12	-158
O=C(NCc1cccnc1)c1cc(-c2ccco2)on1	-72
N#Cc1cc2c(N)c(C(=O)Nc3ccccc3)sc2nc1N	-124
Oc1ccccc1-c1cc(-c2ccco2)[nH]n1	-256
CN=C1S/C(=C\c2ccc(O)c(OC)c2)C(=O)N1C	-110.2
COC1=C(Nc2ccccc2)C(=O)c2ccccc2C1=O	-73
O=C(Nc1ccccn1)c1ccc(Br)c(S(=O)(=O)N2CCCC2)c1	-65.3
O=C(NCCc1cccs1)c1ccc(Cl)c(Cl)c1	-209
SMILES	aSyn UTR act
CCOc1cccc(C(=O)NC2=NCCS2)c1	-104
COc1ccccc1N1CCN(C2=Nc3cccc4cccc2c34)CC1	-181
CCOc1ccc2nc(NC(=O)Nc3ccccc3)sc2c1	-131
C=CCSc1ncc(C(=O)OCC)c(N)n1	-101.4
Cc1nc(-c2noc(-c3ccccc3Cl)n2)c(C(F)(F)F)o1	-142
CC(=O)Nc1cccc(NC(=O)c2cc(-c3cccnc3)nc3ccc(Br)cc23)c1	-62
Cc1ccccc1Nc1nn2c(=O)c3ccccc3nc2s1	-155
COC(=O)Nc1nc(C)c(C(=O)c2ccccc2)s1	-105.0
O=C(c1ccco1)N1CCN(Cc2c(Cl)cccc2Cl)CC1	-84.7
CC(C)Nc1ncnc2c1cnn2-c1ccc(Cl)cc1	–
COC(=O)c1c(NC(=O)/C=C/c2ccco2)sc2c1CCC2	-143
O=[N+]([O-])c1cc2c(c(CSc3ncccn3)c1)OCOC2	-63
C/C(=N\N1C(=O)c2ccccc2NC1c1ccco1)c1ccccc1O (configuration not stated)	–
O=C(NCC1CCCO1)c1ccccc1-c1nc(-c2ccc(Cl)cc2)no1 (configuration not stated)	-74
O=C(CSc1nnc(NC(=O)c2ccccc2F)s1)NCc1ccco1	-80
Cc1cccc(NC(=S)NC(=O)c2ccco2)c1C	-94
COC(=O)c1ccc(NC(=O)c2cccc(Cl)c2)o1	-85.6
Cc1ccc(C(=O)Nc2ccccc2Sc2ccccc2)cc1	-61.7
COCCNC(=S)N/N=C(\C)c1ccccc1O	-161
